Source: PubChem (several laboratories)
MEKK2mut PB1 HTS: signal of MEK5 binding to mutant human MEKK2 PB1 domain; bead flow cytometry, Alexa488-MEK5 binding to MEKK2 mutant; percent response, % at 10 µM; 290,000 tested, 0.35% active; in the data active = percent response above about 24%, passing the limit was not always enough
MEKK2 WT-MEK5: raises or lowers MEK5 binding to wildtype human MEKK2 PB1 domain. bead flow cytometry, Alexa488-MEK5 binding to MEKK2 WT; actives lie on both sides. binding response (% of control), % at 10 µM. 290,000 tested, 1.1% active. AID 1531; in the data active = binding response below about 67% or above about 130%; inconclusive = no clear call, values can overlap the other calls; inactive = in between
MEKK3 PB1 HTS: modulators (inhibitors or enhancers) of MEK5 binding to human MEKK3 PB1 domain | binding response (% of control), % at 10 µM | 290,000 tested, 1.4% active | Q99759 | bead-based flow cytometry, Alexa488-MEK5 binding to MEKK3; actives lie on both sides; 0 = blocked by unlabeled MEK5, 100 = vehicle | AID 1529;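 active = binding response more than 3 SD above or below the average of its plate-row segment, actives on both sides; inconclusive = wells at one plate position flagged as instrument error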;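 note: Alexa488 bead fluorescence after subtracting the streptavidin-only scavenger bead signal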
Target sequence (Q99759 whole entry, looked up, the tested form may be a part): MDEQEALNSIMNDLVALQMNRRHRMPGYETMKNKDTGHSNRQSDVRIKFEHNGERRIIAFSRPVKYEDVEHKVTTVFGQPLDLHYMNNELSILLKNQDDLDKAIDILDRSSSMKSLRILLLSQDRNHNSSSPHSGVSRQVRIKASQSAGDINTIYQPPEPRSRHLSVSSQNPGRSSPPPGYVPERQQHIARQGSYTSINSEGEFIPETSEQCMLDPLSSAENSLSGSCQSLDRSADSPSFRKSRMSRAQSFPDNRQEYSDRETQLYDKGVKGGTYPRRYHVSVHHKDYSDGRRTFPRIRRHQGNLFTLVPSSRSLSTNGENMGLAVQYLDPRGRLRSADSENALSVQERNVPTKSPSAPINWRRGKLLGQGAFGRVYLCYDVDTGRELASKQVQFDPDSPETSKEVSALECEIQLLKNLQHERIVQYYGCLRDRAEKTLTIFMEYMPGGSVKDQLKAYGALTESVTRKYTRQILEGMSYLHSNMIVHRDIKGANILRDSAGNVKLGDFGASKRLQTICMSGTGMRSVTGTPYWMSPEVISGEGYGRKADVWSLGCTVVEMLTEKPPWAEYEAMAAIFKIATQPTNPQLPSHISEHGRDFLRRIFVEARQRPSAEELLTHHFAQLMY
CHT inh: inhibitors of human choline transporter CHT; Q9GZV3; CHT-expressing cells, membrane potential dye, choline response; hits give low values; B-score at 10 µM; 310,000 tested, 0.86% active; AID 488975;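 active = B-score over 3 SD under the library average, and starting fluorescence ratio not unusually high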;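 note: choline stimulus applied at its EC90 after an EC20 pre-addition; B-score computed on integrated fluorescence ratio after choline addition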
CHT PAM: human CHT allosteric activation; Q9GZV3; B-score at 10 µM; 310,000 tested, 0.49% active; CHT-expressing cells, membrane potential dye, choline EC20; hits give high values; LV-AA mutant CHT in HEK293 cells;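 active = initial fluorescence not abnormally high and integrated response B-score, plate-corrected, over 3 SD above library mean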
SUMO Mot1 rescue: inhibitors of SUMOylation pathway: yeast Mot1-301 growth rescue; 320,000 tested, 1% active; growth rescue, % at 18.8 µM; S. cerevisiae Mot1-301 growth rescue, ATP luminescence, 38.5C; percent above DMSO median, 100 means doubled;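 active = every valid replicate shows activation above 250% relative to neutral control wells; inactive = the rest, any valid replicate at or below 250%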;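 note: OY570 slx delta 5 strain wells were the positive control but not used for scaling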
CHT inh conf: confirmation of human choline transporter CHT inhibitors; AID 493221; CHT-expressing cells, choline membrane potential dye; LV-to-AA substituted CHT, HEK293 cells; 2,400 tested, 70% active; shares compounds with CHT inh; CHT activity remaining % of control (hits give low values), % at 10 µM;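 active = choline transporter activity left, mean of duplicates at 10 µM, below buffer-only control mean minus 3 SD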;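 note: depolarization triggered by choline at its EC90 following an EC20 pre-addition; 0% = hemicholinium-3 full block and 100% = buffer-only control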
HEK293 CHT ctr: counter-screen for CHT inhibitors: effect in parental HEK293 cells. shares compounds with CHT inh. membrane potential dye, choline response; active = decrease or increase beyond buffer ±3SD. membrane potential ratio readout (active if shifted either direction beyond buffer ±3SD; no single direction) at 10 µM. 2,400 tested, 4% active;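 note: parental cells lack the transporter so any hit is non-specific; ratio is peak minus trough fluorescence over baseline after EC90 choline challenge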
Active calls of the source: *; i = inactive; ? = inconclusive; / = no result shown. Shown are actives, neighbours in structure and some others; about 4.1% of the full set was active somewhere.

SMILES | MEKK2mut PB1 HTS | MEKK2 WT-MEK5 | MEKK3 PB1 HTS | CHT inh | CHT PAM | SUMO Mot1 rescue | CHT inh conf | HEK293 CHT ctr
COc1ccc(Br)cc1CN1CCCCCC1 | 4 | 111 | 107 | i | i | -5 | / | /
O=[N+]([O-])c1ccc(SCCc2ccccn2)cc1 | -26 | 94 | 89 | -6.5* | i | -10 | 53%* | i
CC(=O)/C(=N/Nc1ccccc1)Sc1nnc(C(O)c2ccccc2)n1-c1ccccc1 (configuration not stated) | -1 | 98 | 102 | -5* | i | -15 | i | i
CCOC(=O)C1=C(CC)OC(N)=C(C#N)C1c1cc(OC)ccc1OC (configuration not stated) | -5 | 100 | 97 | -13* | i | -7 | i | i
CC(=O)c1cccc(N(C(=O)CNC(=O)c2ccco2)C(C(=O)NC2CCCC2)c2ccco2)c1 (configuration not stated) | 3 | 101 | 100 | i | i | 5 | / | /
O=C(CSc1nnc(-c2ccco2)o1)N1CCOCC1 | 4 | 101 | 103 | i | i | 6 | / | /
Cc1ccc(N(CC(=O)Nc2c(C)n(C)n(-c3ccccc3)c2=O)S(C)(=O)=O)c(C)c1 | 2 | 103 | 100 | i | i | / | / | /
Cn1c(-c2ccccc2)cnc1SCc1nc2ccccc2c(=O)[nH]1 | 0 | 97 | 100 | -5.3* | i | 592 | 60%* | i
Cc1cc(=O)oc2cc(OC(C)C(=O)NC3CCCC3)ccc12 (configuration not stated) | 1 | 99 | 100 | i | i | -27 | / | /
CCC(C)(C)NC(=O)CCn1c(-c2ccccc2)cc(C(C)=O)c1C | -1 | 108 | 106 | i | i | -5 | / | /
O=C(CC1Nc2cccc3cccc(c23)NC1=O)Nc1ccc(F)cc1 (configuration not stated) | -1 | 100 | 100 | -5.1* | i | 0 | i | i
CN1CCN(C(=S)c2ccc(OCC(=O)Nc3cccc(C(F)(F)F)c3)cc2)CC1 | 7 | 105 | 106 | -6.2* | i | 1 | i | i
CC(C)(C)c1cc(C(=O)N/N=C/c2ccc(F)cc2)n(-c2ccccc2)n1 | 3 | 99 | 102 | -5.1* | i | 14 | 68%* | i
CC(C)CN(C(=O)COC(=O)CN1C(=O)c2ccccc2C1=O)c1c(N)n(Cc2ccccc2)c(=O)[nH]c1=O | / | / | / | i | i | 13 | / | /
CCC(C)NC(=O)C1CCC(CNS(=O)(=O)c2cccc3nsnc23)CC1 (configuration not stated) | -5 | 101 | 99 | i | i | -1 | / | /
COc1ccc(NC(=S)N(C)CC2COc3ccccc3O2)cc1 (configuration not stated) | / | / | / | i | i | 7 | / | /
CCOc1ccc(Br)cc1S(=O)(=O)N1CCCC1 | 8 | 102 | 108 | -5.1* | i | -15 | 67%* | i
CN(C)CCCN(C(=O)/C=C/c1cccs1)c1nc2c(F)cccc2s1 | 4 | 132 | 109 | / | / | / | / | /
O=[N+]([O-])c1ccc(O)c(/C=N/NC2=NS(=O)(=O)c3ccccc32)c1 | -3 | 91 | 84 | -5.6* | i | -3 | 60%* | i
COc1cc(/C=C/C(=O)NCCn2c(C)cc3ccccc32)cc(OC)c1OC | 11 | 98 | 115 | i | i | 245 | / | /
CCCC(=O)NC(=S)Nc1cccc(NC(=O)c2ccccc2)c1 | 6 | 100 | 117 | i | i | -1 | / | /
Cc1nnc(SCc2cnc(-c3ccc(C(C)C)cc3)s2)n1C | 0 | 107 | 101 | -12* | i | -26 | 49%* | i
CCOc1ccc(C(=O)COC(=O)Cn2cnc3c2c(=O)n(C)c(=O)n3C)cc1 | / | / | / | / | / | 131 | / | /
COc1ccc(C(=O)NCc2cnn(C)c2)cc1OC1CCN(C(C)C)CC1 | -2 | 97 | 96 | / | / | -12 | / | /
CCCN(C(=O)c1cn(CC)c2nc(C)ccc2c1=O)c1c(N)n(Cc2ccccc2)c(=O)[nH]c1=O | -1 | 96 | 98 | -5.3* | i | 40 | 33%* | i
SMILES | MEKK2mut PB1 HTS | MEKK2 WT-MEK5 | MEKK3 PB1 HTS | CHT inh | CHT PAM | SUMO Mot1 rescue | CHT inh conf | HEK293 CHT ctr
CNC(=O)C(=O)Nc1ccc(C)cc1C | -1 | 99 | 99 | i | i | -14 | / | /
Cn1ncc2c(N3CCC(Cc4ccccc4)CC3)ncnc21 | -2 | 102 | 105 | -6.6* | i | 21 | 66%* | i
N/C(=N\O)c1ccc(N2CCN(c3ncccc3C(F)(F)F)CC2)nc1 | -27 | 85 | 91 | -5.7* | i | 112 | 45%* | i
Fc1ccc(Nc2nnc(C(F)(F)F)s2)cc1Cl | 2 | 99 | 101 | -5.2* | i | 82 | 51%* | i
COCCNC(=S)N1CCN(c2nc(-c3ccc(Cl)cc3)cs2)CC1 | 1 | 103 | 105 | -7.5* | i | -10 | i | i
ONC(=Nc1cccc(C(F)(F)F)c1)c1cccnc1 | 7 | 102 | 105 | i | i | -11 | / | /
O=C(CS(=O)(=O)Nc1ccc(F)cc1Cl)Nc1ccc(F)cc1Cl | 9 | 108 | 109 | -11* | i | 17 | 66%* | i
Fc1ccccc1NC(=S)NNc1ncc(C(F)(F)F)cc1Cl | / | / | / | -8.1* | i | 8 | 60%* | i
O=C(CSc1nnc(-c2ccncc2)n1-c1ccccc1)NC1CC1 | -1 | 100 | 98 | i | i | 76 | / | /
O=C(c1ccco1)N1CCN(c2ncnc3c2nnn3Cc2ccccc2Cl)CC1 | 6 | 92 | 81 | i | i | -23 | / | /
C=CCC1(N(C(C)=O)c2ccccc2)CCCCC1 | -10 | 89 | 93 | i | i | 4 | / | /
CCn1c(C)c(C)c2cc(C(=O)NCCCN3CCN(C)CC3)ccc21 | 12 | 99 | 100 | i | i | -4 | / | /
Cc1ccc(S(=O)(=O)C2C(=O)N(C)C3(C)CC2c2ccccc2O3)cc1 (configuration not stated) | 1 | 108 | 127 | i | i | 0 | / | /
